According to the supplement of paper PMC10849652:
Of roughly 7,900 targets only a part is listed; those with a hit were picked by preference. About 0.6% of all pairs of compound and target were hits. Unmarked numbers belong to inactive results.

Compound: Cn1cncc1[C@@](N)(c1ccc(Cl)cc1)c1ccc2c(c1)c(-c1cccc(Cl)c1)cc(=O)n2C [tipifarnib]
Assay: log2 fold change, soluble protein after heating vs DMSO (PISA); higher = thermal stabilisation; K562 cells, 10 uM, 30 min; active = over 0.2 and 3.5 SD of the protein, either way, in both replicates (recomputed)
Method in brief: (§1)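 Quantification of soluble protein used TMTpro 16plex LC-MS/MS, with channel sums equalised. Samples were the supernatant after 21,000xg for 90 min of pooled aliquots from K562 cells (2×10^6 cells/mL) treated with 10 μM compound for 30 min, heated for 3 min over 48°C-58°C, and extracted in PBS with 0.5% NP-40 at 4°C. Values, from duplicates, describe thermal stability against control samples on a log2 fold-change scale.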

UniProt O43318, sequence (O43318 whole entry, looked up): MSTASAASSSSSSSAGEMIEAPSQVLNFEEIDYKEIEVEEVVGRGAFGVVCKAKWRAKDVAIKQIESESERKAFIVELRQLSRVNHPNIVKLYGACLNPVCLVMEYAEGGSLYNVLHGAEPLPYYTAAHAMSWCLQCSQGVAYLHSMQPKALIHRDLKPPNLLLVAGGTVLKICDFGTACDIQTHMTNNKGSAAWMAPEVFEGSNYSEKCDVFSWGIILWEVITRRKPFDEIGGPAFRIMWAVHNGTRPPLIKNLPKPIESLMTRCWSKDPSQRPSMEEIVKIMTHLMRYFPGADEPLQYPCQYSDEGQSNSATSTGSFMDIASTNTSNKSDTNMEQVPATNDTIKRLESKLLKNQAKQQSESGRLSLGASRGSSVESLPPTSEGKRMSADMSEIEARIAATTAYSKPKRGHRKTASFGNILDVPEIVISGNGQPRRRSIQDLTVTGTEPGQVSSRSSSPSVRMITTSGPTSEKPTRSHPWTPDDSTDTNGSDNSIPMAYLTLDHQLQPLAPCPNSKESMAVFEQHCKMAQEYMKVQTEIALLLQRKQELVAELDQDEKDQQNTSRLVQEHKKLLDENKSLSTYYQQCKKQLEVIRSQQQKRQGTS
UniProt Q8IYU8, sequence (Q8IYU8 whole entry, looked up): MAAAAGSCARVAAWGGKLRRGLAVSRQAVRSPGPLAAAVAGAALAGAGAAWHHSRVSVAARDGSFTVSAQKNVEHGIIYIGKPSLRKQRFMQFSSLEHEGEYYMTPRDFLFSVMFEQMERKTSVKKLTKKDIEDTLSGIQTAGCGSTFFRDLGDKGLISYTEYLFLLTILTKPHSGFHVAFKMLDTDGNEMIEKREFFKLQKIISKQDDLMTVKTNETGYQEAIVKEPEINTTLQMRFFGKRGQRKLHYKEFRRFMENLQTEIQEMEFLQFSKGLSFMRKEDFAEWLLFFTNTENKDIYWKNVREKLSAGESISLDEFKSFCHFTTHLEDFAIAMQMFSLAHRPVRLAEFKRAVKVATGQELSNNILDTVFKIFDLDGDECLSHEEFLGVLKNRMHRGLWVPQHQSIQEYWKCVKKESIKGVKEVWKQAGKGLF
UniProt Q4G0J3, sequence (Q4G0J3 whole entry, looked up): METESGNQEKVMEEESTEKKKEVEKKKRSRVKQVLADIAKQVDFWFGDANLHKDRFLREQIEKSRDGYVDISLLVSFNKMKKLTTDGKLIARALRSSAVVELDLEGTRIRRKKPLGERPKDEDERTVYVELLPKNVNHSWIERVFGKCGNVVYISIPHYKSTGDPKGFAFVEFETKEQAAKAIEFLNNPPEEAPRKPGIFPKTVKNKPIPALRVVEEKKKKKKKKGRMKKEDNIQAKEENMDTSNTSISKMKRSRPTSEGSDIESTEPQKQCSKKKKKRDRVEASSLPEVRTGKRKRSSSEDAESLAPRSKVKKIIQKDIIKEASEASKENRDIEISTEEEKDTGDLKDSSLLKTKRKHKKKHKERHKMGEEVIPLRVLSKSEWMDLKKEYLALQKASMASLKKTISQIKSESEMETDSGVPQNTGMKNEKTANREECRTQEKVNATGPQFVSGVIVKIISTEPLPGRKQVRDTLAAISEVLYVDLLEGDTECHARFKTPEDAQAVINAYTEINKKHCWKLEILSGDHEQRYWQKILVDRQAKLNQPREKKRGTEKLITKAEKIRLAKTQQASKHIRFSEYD
UniProt P49006, sequence (P49006 whole entry, looked up): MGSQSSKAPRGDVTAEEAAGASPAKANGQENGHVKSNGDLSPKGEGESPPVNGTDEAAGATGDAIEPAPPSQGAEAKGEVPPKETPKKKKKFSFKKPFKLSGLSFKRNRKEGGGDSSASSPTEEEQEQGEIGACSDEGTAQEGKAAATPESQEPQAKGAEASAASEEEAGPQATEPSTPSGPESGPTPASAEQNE
UniProt Q86WA8, sequence (Q86WA8 whole entry, looked up): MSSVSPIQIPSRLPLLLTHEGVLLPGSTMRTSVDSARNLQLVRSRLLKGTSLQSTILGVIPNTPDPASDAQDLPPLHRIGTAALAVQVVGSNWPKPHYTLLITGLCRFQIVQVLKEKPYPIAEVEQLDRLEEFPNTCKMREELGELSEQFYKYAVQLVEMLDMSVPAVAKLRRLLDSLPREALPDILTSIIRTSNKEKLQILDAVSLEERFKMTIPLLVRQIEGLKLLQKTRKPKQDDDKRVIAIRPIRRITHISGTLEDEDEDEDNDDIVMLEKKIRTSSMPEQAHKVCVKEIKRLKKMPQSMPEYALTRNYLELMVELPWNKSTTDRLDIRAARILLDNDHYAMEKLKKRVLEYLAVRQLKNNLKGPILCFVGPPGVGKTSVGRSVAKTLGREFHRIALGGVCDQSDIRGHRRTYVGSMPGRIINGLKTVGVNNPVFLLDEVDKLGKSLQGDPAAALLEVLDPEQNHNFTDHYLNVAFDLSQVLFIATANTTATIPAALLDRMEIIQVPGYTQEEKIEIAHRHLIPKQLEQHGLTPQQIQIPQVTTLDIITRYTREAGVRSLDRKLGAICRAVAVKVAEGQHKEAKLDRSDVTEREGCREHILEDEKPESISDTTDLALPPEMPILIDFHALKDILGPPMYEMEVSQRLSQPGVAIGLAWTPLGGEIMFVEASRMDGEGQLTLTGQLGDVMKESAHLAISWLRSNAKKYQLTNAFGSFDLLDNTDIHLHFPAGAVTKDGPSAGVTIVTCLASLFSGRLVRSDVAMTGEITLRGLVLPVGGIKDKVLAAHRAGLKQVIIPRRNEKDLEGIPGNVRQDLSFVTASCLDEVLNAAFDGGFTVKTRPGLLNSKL
UniProt Q14624, sequence (Q14624 whole entry, looked up): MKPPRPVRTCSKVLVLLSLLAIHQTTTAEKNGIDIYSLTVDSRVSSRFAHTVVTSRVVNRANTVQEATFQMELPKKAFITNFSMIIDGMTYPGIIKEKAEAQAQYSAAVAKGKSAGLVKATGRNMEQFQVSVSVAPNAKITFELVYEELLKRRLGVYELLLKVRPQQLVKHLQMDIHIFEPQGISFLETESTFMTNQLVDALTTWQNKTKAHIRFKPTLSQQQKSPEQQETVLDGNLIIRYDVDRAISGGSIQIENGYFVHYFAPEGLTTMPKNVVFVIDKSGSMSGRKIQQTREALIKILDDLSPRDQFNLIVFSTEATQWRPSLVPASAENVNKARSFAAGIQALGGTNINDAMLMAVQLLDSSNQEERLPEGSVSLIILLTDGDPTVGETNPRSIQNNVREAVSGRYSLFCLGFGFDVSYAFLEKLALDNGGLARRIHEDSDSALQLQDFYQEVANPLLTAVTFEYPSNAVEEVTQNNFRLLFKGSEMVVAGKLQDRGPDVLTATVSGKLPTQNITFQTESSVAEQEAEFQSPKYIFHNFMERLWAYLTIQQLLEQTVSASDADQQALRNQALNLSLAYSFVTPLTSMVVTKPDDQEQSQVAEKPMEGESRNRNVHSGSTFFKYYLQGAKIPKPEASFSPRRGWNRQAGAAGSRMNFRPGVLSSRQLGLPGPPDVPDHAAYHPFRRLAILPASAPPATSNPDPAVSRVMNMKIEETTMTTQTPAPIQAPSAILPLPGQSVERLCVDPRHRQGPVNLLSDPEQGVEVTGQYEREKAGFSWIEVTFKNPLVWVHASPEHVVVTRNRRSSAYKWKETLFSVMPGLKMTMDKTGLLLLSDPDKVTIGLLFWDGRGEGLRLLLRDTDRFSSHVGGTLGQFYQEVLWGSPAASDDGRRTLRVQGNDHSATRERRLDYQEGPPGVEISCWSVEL
UniProt P46734, sequence (P46734 whole entry, looked up): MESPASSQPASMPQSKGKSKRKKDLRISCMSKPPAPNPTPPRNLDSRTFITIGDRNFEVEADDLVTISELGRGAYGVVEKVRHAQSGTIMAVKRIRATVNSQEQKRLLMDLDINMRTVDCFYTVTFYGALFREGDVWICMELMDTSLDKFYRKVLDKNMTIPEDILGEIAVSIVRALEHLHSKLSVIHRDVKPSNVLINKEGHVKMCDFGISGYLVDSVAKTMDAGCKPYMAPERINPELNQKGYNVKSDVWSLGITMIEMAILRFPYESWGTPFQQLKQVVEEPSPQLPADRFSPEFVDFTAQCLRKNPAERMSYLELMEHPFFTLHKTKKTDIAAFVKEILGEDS
UniProt Q9Y383, sequence (Q9Y383 whole entry, looked up): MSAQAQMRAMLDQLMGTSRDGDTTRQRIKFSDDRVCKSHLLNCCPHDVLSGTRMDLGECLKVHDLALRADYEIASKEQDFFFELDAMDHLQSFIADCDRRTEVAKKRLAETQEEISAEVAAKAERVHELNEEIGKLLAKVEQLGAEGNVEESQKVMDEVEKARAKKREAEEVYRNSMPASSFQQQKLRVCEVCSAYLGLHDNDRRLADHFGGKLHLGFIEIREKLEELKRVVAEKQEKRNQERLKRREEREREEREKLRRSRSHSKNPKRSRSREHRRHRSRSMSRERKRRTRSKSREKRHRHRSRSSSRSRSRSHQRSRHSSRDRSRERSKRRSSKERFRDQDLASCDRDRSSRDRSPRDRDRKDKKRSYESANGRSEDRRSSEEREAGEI
UniProt O14880, sequence (O14880 whole entry, looked up): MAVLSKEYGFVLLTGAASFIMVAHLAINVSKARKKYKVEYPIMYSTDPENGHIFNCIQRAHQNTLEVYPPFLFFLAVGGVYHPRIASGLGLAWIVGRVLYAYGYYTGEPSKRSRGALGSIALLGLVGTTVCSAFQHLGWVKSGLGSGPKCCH
UniProt P43362, sequence (P43362 whole entry, looked up): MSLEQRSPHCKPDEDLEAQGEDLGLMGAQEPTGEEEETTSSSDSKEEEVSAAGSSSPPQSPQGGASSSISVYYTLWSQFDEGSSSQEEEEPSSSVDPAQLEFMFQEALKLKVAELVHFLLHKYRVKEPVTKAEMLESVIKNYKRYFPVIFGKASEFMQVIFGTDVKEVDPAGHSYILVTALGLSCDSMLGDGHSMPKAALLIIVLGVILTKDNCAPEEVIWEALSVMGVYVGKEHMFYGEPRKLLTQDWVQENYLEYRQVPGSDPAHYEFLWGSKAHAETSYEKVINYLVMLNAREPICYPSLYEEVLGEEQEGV
UniProt Q96A72, sequence (Q96A72 whole entry, looked up): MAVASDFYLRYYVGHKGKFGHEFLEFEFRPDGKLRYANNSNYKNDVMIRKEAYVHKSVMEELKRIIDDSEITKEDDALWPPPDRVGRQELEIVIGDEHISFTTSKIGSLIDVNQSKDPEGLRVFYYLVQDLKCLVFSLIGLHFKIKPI

Target | log2 fold change
LUC7L2 (UniProt Q9Y383) | 0.049
ILF3 isoform 7 (UniProt Q12906) | 0.057
MAGOHB (UniProt Q96A72) | 0
KDM5D isoform 3 (UniProt Q9BY66) | -0.044
LIMD1 (UniProt Q9UGP4) | -0.071
MED1 (UniProt Q15648) | 0.069
MCL1 (UniProt Q07820) | 0.109
LIMA1 isoform 4 (UniProt Q9UHB6) | 0.088
LMBRD1 (UniProt Q9NUN5) | -0.156
KIF13A (UniProt Q9H1H9) | -0.014
MARCKSL1 (UniProt P49006) | 0.034
LARP4 isoform 4 (UniProt Q71RC2) | 0.071
KIF21A isoform 4 (UniProt Q7Z4S6) | -0.039
LEMD3 (UniProt Q9Y2U8) | -0.008
MAP3K7 (UniProt O43318) | -0.064
MAPKAPK3 (UniProt Q16644) | -0.048
MAPK14 isoform 2 (UniProt Q16539) | -0.049
ITIH4 (UniProt Q14624) | -0.038
MAGEA9 (UniProt P43362) | -0.008
IMMT isoform 4 (UniProt Q16891) | -0.03

Target | log2 fold change
MEPCE (UniProt Q7L2J0) | 0.029
LSS (UniProt P48449) | -0.039
LONP2 (UniProt Q86WA8) | 0.012
KDM3B (UniProt Q7LBC6) | 0.018
LARP4B (UniProt Q92615) | -0.008
LDLR (UniProt P01130) | 0.097
IRF2BPL (UniProt Q9H1B7) | -0.067
LTN1 isoform 3 (UniProt O94822) | -0.151
LARP7 isoform 3 (UniProt Q4G0J3) | 0.021
LNPK (UniProt Q9C0E8) | 0.054
MAP2K3 isoform 3 (UniProt P46734) | 0.08
MICU2 (UniProt Q8IYU8) | 0.022
MGST3 (UniProt O14880) | 0.019
KSR1 (UniProt Q8IVT5) | -0.086
IWS1 (UniProt Q96ST2) | -0.021
MFN1 (UniProt Q8IWA4) | 0.123
MARK3 (UniProt P27448) | -0.013
MDC1 (UniProt Q14676) | 0.058
MAP4 (UniProt E7EVA0) | 0.019

Compound: FC(F)(F)c1ccc(/C=C/c2nc(COc3ccc(CCCCn4ccnn4)cc3)co2)cc1 [mubritinib]
Assay: as above
Method in brief: as §1

Target | log2 fold change
LUC7L2 (UniProt Q9Y383) | -0.07
ILF3 isoform 7 (UniProt Q12906) | -0.031
MAGOHB (UniProt Q96A72) | 0.04
KDM5D isoform 3 (UniProt Q9BY66) | 0.203
LIMD1 (UniProt Q9UGP4) | 0.012
MED1 (UniProt Q15648) | 0.004
MCL1 (UniProt Q07820) | 0.001
LIMA1 isoform 4 (UniProt Q9UHB6) | 0.019
LMBRD1 (UniProt Q9NUN5) | 0.08
KIF13A (UniProt Q9H1H9) | 0.024
MARCKSL1 (UniProt P49006) | 0.005
LARP4 isoform 4 (UniProt Q71RC2) | -0.046
KIF21A isoform 4 (UniProt Q7Z4S6) | 0.11
LEMD3 (UniProt Q9Y2U8) | 0.001
MAP3K7 (UniProt O43318) | 0.046
MAPKAPK3 (UniProt Q16644) | -0.04
MAPK14 isoform 2 (UniProt Q16539) | 0
ITIH4 (UniProt Q14624) | -0.134
MAGEA9 (UniProt P43362) | -0.048
IMMT isoform 4 (UniProt Q16891) | 0.012

Target | log2 fold change
MEPCE (UniProt Q7L2J0) | -0.018
LSS (UniProt P48449) | 0.193
LONP2 (UniProt Q86WA8) | 0.063
KDM3B (UniProt Q7LBC6) | 0.002
LARP4B (UniProt Q92615) | -0.038
LDLR (UniProt P01130) | -0.082
IRF2BPL (UniProt Q9H1B7) | -0.055
LTN1 isoform 3 (UniProt O94822) | -0.009
LARP7 isoform 3 (UniProt Q4G0J3) | -0.05
LNPK (UniProt Q9C0E8) | 0.072
MAP2K3 isoform 3 (UniProt P46734) | -0.145
MICU2 (UniProt Q8IYU8) | -0.155
MGST3 (UniProt O14880) | -0.094
KSR1 (UniProt Q8IVT5) | -0.233
IWS1 (UniProt Q96ST2) | 0.035
MFN1 (UniProt Q8IWA4) | -0.01
MARK3 (UniProt P27448) | -0.075
MDC1 (UniProt Q14676) | -0.038
MAP4 (UniProt E7EVA0) | 0.055
